# Measured values from PubChem BioAssay (Tox21).
# Results filed as inconclusive are left out. A call without a number means that no potency is given here. The source made the active and inactive calls. Unless noted, the call rests on the fitted dose curve; in most records, active means well fitted curve in the direction sought with a large enough effect in the repeat runs; inconclusive means weak or mixed curves; inactive means no such curve, though single readings can be large; an effect the other way counts as inactive or inconclusive.
# How the values were obtained:
# [1] = qHTS assay to identify small molecule antagonists of the glucocorticoid receptor (GR) signaling pathway - cell viability counter screen (AID 720693); further: nearly all actives have a fitted effect of over 55% in size
# [2] = qHTS assay for identifying genotoxic compounds that show differential cytotoxicity against isogenic chicken DT40 cell lines with known DNA damage response pathways - wild type cell line (AID 743012); further: nearly all actives have a fitted effect of over 60% in size; further: potency means the concentration at half of the fitted maximal effect
# Method in brief: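 Endpoint: CellTiter-Glo luminescence, 30 min RT. Cells: wild type DT40, 300/well. Exposure: compounds in DMSO, 40 h, 37 C/5% CO2, after ~0.5 h pre-incubation.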
# [3] = qHTS assay to identify small molecule antagonists of the androgen receptor (AR) signaling pathway using the MDA cell line - cell viability counter screen (AID 743041; further: nearly all actives have a fitted effect of over 45% in size)
# Method in brief: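 Using the breast carcinoma line MDA-kb2 AR-luc, test chemicals were co-incubated with R1881 for 16 h; CellTiter-Fluor reagent, added at 15.5 h, provided a fluorescence measure of live cells.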
# [4] = test system: thyroid hormone receptor (rat, GH3 cells); assay: qHTS assay to identify small molecule agonists of the thyroid receptor (TR) signaling pathway (AID 743066; calls by dose curve)
# [5] = qHTS assay to identify small molecule antagonists of the estrogen receptor alpha (ER-alpha) signaling pathway - cell viability counter screen (AID 743074; calls by dose curve; further: nearly all actives have a fitted effect of over 45% in size)
# [6] = qHTS assay to identify small molecule antagonists of the estrogen receptor alpha (ER-alpha) signaling pathway using the BG1 cell line - cell viability counter screen (AID 743081);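 further: compound given together with 17beta-estradiol as the ER stimulus; series mostly up to about 70 µM; nearly all actives have a fitted effect of over 45% in size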
# [7] = biological target: Aromatase (Homo sapiens) (UniProt P11511); assay: qHTS assay to identify aromatase inhibitors (AID 743083); further: series mostly up to about 70 µM; nearly all actives have a fitted effect of over 55% in size
# [8] = qHTS assay to identify small molecule antagonists of the androgen receptor (AR) signaling pathway - cell viability counter screen (AID 743033; further: nearly all actives have a fitted effect of over 45% in size)
# [9] = biological target: Androgen receptor (Homo sapiens) (UniProt P10275); assay: qHTS assay to identify small molecule antagonists of the androgen receptor (AR) signaling pathway (AID 743035; active means well fitted inhibition curve with a large enough effect in the signal ratio in the repeat runs, not every such curve was filed as active; the % refers to the signal ratio)
# Method in brief: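 R1881 agonist challenge of a HEK293 UAS-beta-lactamase AR reporter line in the presence of compound (16 h, 37C); signal taken as FRET fluorescence after 2 h with LiveBLAzer B/G substrate at room temperature.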
# [10] = biological target: Androgen receptor (Homo sapiens) (UniProt P10275); assay: qHTS assay to identify small molecule agonists of the androgen receptor (AR) signaling pathway (AID 743036; active means well fitted activation curve with a large enough effect in the signal ratio in the repeat runs, with a control signal flat, not every such curve was filed as active; the % refers to the signal ratio)
# Method in brief: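 In this Tox21 qHTS, 2,000 HEK293 AR-bla cells per well were incubated with compounds for 16 h at 37C and 5% CO2. Fluorescence intensity was recorded 2 h after adding LiveBLAzer B/G FRET substrate at room temperature.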
# [11] = biological target: Androgen receptor (Homo sapiens) (UniProt P10275); assay: qHTS assay to identify small molecule agonists of the androgen receptor (AR) signaling pathway using the MDA cell line (AID 743040; further: nearly all actives have a fitted effect of over 20% in size)
# Method in brief: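 Stable MMTV-luciferase reporter in MDA-kb2 cells; note the promoter carries GR as well as AR response elements. 16 h compound treatment, 37C, 0% CO2; ONE-Glo luminescence endpoint.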
# [12] = biological target: Androgen receptor (Homo sapiens) (UniProt P10275); assay: qHTS assay to identify small molecule antagonists of the androgen receptor (AR) signaling pathway using the MDA cell line (AID 743042; further: nearly all actives have a fitted effect of over 55% in size)
# Method in brief: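 Antagonist mode: compounds plus R1881 agonist added to MDA-kb2 AR-luc cells, incubated 16 h at 37C. Luciferase reporter luminescence quantified, with multiplexed CellTiter-Fluor readout for cell viability.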
# [13] = qHTS assay to identify small molecule antagonists of the thyroid receptor (TR) signaling pathway - cell viability counter screen (AID 743064); further: nearly all actives have a fitted effect of over 50% in size; further: potency means the concentration at half of the fitted maximal effect
# Method in brief: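 Counter screen for cytotoxicity: compound plus T3 (1 nM final) on GH3.TRE-Luc cells, 23.5 h at 37 °C, then fluorescence viability readout with CellTiter-Fluor.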
# [14] = qHTS assay to identify small molecule antagonists of the thyroid receptor (TR) signaling pathway (AID 743065); further: nearly all actives have a fitted effect of over 55% in size; further: potency means the concentration at half of the fitted maximal effect
# Method in brief: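 Antagonism measured as loss of luciferase signal in GH3 cells stably carrying a TRE-luciferase reporter, co-treated with compound and T3 (1 nM final) for 23.5 h at 37 C. Viability was read in the same well by CellTiter-Fluor.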
# [15] = biological target: Estrogen receptor (Homo sapiens) (UniProt P03372); assay: qHTS assay to identify small molecule antagonists of the estrogen receptor alpha (ER-alpha) signaling pathway (AID 743069; active means well fitted curve in the direction sought with a large enough effect in the signal ratio in the repeat runs, not every such curve was filed as active; the % refers to the signal ratio)
# Method in brief: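 Fluorescence intensity from a beta-lactamase FRET substrate served as the read-out. Cells: HEK293 with stably integrated ER-alpha-UAS-bla reporter. Agonist 17beta-estradiol was co-added with compounds; incubation 18 hr at 37C, substrate 2 hr at room temperature.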
# [16] = biological target: Estrogen receptor (Homo sapiens) (UniProt P03372); assay: qHTS assay to identify small molecule agonists of the estrogen receptor alpha (ER-alpha) signaling pathway (AID 743075; calls by dose curve)
# [17] = biological target: Estrogen receptor (Homo sapiens) (UniProt P03372); assay: qHTS assay to identify small molecule agonists of the estrogen receptor alpha (ER-alpha) signaling pathway using the BG1 cell line (AID 743079); further: nearly all actives have a fitted effect of over 20% in size
# [18] = qHTS assay to identify small molecule antagonists of the estrogen receptor alpha (ER-alpha) signaling pathway using the BG1 cell line (AID 743080; calls by dose curve;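 further: BG1 cells stimulated with 17beta-estradiol alongside compound; series mostly up to about 70 µM; nearly all actives have a fitted effect of over 25% in size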)
# Method in brief: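 After 5 days in phenol-red-free 10% charcoal-stripped FBS medium, BG1-Luc-4E2 cells were seeded, left 24 h at 37 C, co-treated with compounds and 17beta-estradiol for 21.5 h, then assayed for viability and luciferase.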
# [19] = qHTS assay for identifying genotoxic compounds that show differential cytotoxicity against isogenic chicken DT40 cell lines with known DNA damage response pathways - Rev3 mutant cell line (AID 743014)
# [20] = qHTS assay for identifying genotoxic compounds that show differential cytotoxicity against isogenic chicken DT40 cell lines with known DNA damage response pathways - Rad54/Ku70 mutant cell line (AID 743015); further: nearly all actives have a fitted effect of over 60% in size
# Aromatase (Homo sapiens), sequence (P11511 whole entry, looked up): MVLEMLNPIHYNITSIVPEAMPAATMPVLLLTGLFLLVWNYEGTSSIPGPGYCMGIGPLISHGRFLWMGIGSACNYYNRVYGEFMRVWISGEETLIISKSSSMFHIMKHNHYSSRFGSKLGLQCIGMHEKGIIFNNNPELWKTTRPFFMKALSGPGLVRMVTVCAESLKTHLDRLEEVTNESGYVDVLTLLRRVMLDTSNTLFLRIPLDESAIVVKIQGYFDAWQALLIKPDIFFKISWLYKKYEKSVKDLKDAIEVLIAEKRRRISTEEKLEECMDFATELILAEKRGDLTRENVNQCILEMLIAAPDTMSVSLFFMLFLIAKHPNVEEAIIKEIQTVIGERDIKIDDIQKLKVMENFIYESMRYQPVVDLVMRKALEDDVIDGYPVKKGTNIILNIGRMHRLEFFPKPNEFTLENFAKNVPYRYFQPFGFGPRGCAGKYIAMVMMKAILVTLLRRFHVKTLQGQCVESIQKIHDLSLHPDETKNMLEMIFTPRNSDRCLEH
# Estrogen receptor (Homo sapiens), sequence (P03372 whole entry, looked up): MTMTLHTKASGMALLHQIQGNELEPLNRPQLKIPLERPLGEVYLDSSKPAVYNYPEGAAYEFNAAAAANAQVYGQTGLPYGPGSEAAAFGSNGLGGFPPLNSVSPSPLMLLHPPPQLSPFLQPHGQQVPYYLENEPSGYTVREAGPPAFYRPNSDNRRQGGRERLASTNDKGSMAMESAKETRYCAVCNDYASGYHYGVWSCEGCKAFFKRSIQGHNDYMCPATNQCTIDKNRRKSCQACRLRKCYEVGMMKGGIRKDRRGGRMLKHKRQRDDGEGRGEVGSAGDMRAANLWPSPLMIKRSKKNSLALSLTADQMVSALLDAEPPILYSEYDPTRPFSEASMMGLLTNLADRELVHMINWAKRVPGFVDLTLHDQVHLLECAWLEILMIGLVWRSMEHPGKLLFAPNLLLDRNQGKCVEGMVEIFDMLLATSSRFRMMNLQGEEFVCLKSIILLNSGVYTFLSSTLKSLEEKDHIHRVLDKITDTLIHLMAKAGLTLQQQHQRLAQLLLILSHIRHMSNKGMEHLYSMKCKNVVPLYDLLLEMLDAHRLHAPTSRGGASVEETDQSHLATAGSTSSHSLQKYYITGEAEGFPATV
# Androgen receptor (Homo sapiens), sequence (P10275 whole entry, looked up): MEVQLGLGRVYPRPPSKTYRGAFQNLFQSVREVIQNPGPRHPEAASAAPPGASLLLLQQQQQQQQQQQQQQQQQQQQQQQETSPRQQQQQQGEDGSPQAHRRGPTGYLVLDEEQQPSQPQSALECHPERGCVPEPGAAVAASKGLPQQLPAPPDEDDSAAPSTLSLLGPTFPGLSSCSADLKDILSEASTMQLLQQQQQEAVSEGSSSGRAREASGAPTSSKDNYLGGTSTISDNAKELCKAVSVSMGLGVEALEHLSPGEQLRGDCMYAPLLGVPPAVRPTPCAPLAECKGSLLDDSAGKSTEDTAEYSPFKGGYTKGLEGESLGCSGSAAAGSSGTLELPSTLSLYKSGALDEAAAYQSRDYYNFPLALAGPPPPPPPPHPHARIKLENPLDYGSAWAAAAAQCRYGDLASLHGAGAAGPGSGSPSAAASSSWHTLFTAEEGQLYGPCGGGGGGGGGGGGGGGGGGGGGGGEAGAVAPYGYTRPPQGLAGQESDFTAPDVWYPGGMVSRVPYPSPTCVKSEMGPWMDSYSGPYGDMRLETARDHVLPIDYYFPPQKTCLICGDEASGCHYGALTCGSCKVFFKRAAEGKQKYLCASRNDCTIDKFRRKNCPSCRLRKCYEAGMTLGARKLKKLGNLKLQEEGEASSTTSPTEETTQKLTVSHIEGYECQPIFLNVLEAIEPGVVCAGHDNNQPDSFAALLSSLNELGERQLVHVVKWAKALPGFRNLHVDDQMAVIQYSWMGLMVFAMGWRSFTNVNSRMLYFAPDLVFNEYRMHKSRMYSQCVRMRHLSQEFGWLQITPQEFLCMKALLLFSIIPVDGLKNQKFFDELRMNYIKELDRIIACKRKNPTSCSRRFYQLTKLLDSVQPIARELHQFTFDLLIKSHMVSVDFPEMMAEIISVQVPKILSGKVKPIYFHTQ
SMILES,outcome [1],Potency [2],Potency [3],outcome [4],Potency [5],Potency [6],Potency [7],outcome [8],Potency [9],outcome [10],Potency [11],outcome [12],Potency [13],Potency [14],Potency [15],outcome [16],Potency [17],outcome [18],Potency [19],Potency [20]
CC(C)NC[C@@H](O)COc1cccc2ccccc12,inactive,26.6 µM (active),inactive,inactive,inactive,inactive,inactive,,,,,,,,,,,,,
Cc1c(C(=O)NCCO)[n+](=O)c2ccccc2n1[O-],inactive,inactive,inactive,inactive,inactive,inactive,inactive,inactive,inactive,inactive,inactive,inactive,inactive,inactive,,,,,,
CCCCNC(=S)NCCCC,inactive,48.6 µM (active),inactive,inactive,inactive,inactive,inactive,,,,,,inactive,inactive,inactive,inactive,inactive,inactive,,
CC(C)(C)c1cccc(O)c1,inactive,,inactive,inactive,inactive,inactive,inactive,inactive,inactive,inactive,inactive,inactive,inactive,inactive,inactive,inactive,inactive,inactive,61.1 µM (active),
CN(CC1(C)CCCO1)S(=O)(=O)c1ccc(Cl)c(S(N)(=O)=O)c1 (stereo not drawn),inactive,inactive,inactive,inactive,inactive,,inactive,inactive,,,,,inactive,inactive,,,,,,inactive
O=C1Nc2ccc([N+](=O)[O-])cc2C1=O,inactive,inactive,,inactive,inactive,,,inactive,,,,,inactive,inactive,,,,,,inactive
CC(=O)N[C@@H](CC(C)C)C(=O)O,inactive,inactive,inactive,inactive,inactive,inactive,inactive,inactive,,,,,,inactive,inactive,inactive,,inactive,,inactive
CC(CNC1CCCCC1)OC(=O)c1ccccc1 (stereo not drawn),inactive,inactive,inactive,inactive,inactive,inactive,inactive,inactive,,,,,inactive,inactive,inactive,inactive,inactive,inactive,,
CCCC1CCC(=O)O1 (stereo not drawn),inactive,inactive,inactive,inactive,inactive,inactive,inactive,inactive,,,,,,inactive,,,,,,
c1ccc(CN(CC2=NCCN2)c2ccccc2)cc1,inactive,29.8 µM (active),inactive,inactive,inactive,inactive,inactive,inactive,,,,,26.6 µM (active),23.7 µM (active),,inactive,inactive,inactive,,
COC(C)CCO (stereo not drawn),inactive,inactive,inactive,inactive,inactive,inactive,inactive,inactive,inactive,inactive,inactive,inactive,inactive,inactive,,,,,,
